We go through 61 compounds from PubChem BioAssay AID504329 (Southern Research Specialized Biocontainment Screening …, 2011).

One may read the inhibition as the drop in the measured response relative to a control, in per cent.

Among all 340,000 compounds or so, about 1,000 (0.29%) were called active. These entries were drawn from the full list. Potency and affinity values are given separately. A number with no mark means an inactive call. Rule as the data show it: inconclusive = inhibition above about 27% without an active follow-up result; inactive = below that.

The test in a line: NS1A inhibition, H1N1 influenza, cell based functional assay (AID 504329). To be noted: percent inhibition, at 12.5 µM, stronger effect = higher value.
In the case of `O=C(NCCCNC(=O)c1cccnc1)c1ccc(Cl)cc1`, the inhibition was -0.27%.

For the compound `Cc1cccc(C)c1NC(=O)C(NC(=O)CN1C(=O)c2ccccc2C1=O)c1ccccc1` (stereo unspecified), the inhibition was -3.98%.

For the compound `C=C(CC)C(=O)c1ccc(OCC(=O)O)c(Cl)c1Cl`, the inhibition is 0.79%.

With `Cc1cc(Cl)ccc1OCC(=O)O`, the inhibition is -1.09%.

Consider `O=C(COC(=O)COc1ccc(Cl)cc1Cl)NC1CC1`, for which the inhibition is 0.21%.

For the compound `CN(CC(=O)Nc1ccccc1C(=O)NC1CC1)Cc1ccc(N(C)C)cc1`, the inhibition was 0.15%.

In the case of `O=C(Nc1ccc2c(c1)C(=O)c1ccccc1-2)c1ccccc1`, the inhibition was -5.09%.

On to `Nc1c(Br)cc(Br)c2c1C(=O)c1c(cccc1S(=O)(=O)O)C2=O`, for which the inhibition was 5.84%.

For the compound `Nc1ccc(NC(=O)c2ccccc2)c2c1C(=O)c1ccccc1C2=O`, the inhibition is 24.3%.

As to `Cc1cc(C)c(NC(=O)COC(=O)c2cccc3c2C(=O)c2ccccc2C3=O)c(C)c1`, the inhibition is 3.94%.

On to `CSc1cccc(NC(=O)CN(C)S(=O)(=O)c2ccc(C)cc2)c1`, for which the inhibition is -2.41%.

Consider `CCOc1ccc(NS(=O)(=O)c2ccc(C(=O)NCC(C)(C)N3CCOCC3)cc2)cc1`, for which the inhibition is -14.4%.

As for `O=C(CCCC(=O)N/N=C\c1ccccn1)N/N=C\c1ccccn1`, the inhibition was -2.81%.

`Cc1ccc(NC(=S)NCc2ccccn2)cc1`: the inhibition is -14.7%.

For `S=C(NCc1ccccc1)NCc1ccccn1`, the inhibition is 1.05%.

On to `O=C(Cc1ccccc1)N/N=C/c1ccccn1`, for which the inhibition was -2.81%.

Turning to `Cc1ccc2c(c1)oc(=O)n2CC(=O)c1ccccc1`, the inhibition is -20.6%.

On to `CCOC(=O)CC1CCCCN1C(=O)c1ccc2nc(CCOC)oc2c1` (stereo unspecified), for which the inhibition was 1.79%.

On to `CCN1CCN(Cc2nc3cc(NC(=O)COc4ccc([N+](=O)[O-])cc4)ccc3n2C)CC1`, for which the inhibition was 0.32%.

Take `CC(=O)c1ccc(N(CC(=O)NCC2CCCO2)C(=O)CCC(=O)Nc2cc(C)on2)cc1` (stereo unspecified): the inhibition is -8.06%.

In the case of `Cc1cccn2c(=O)c(C(=O)NC3CCCCC3)c(O)nc12`, the inhibition is 5.08%.

In the case of `CCOC(=O)C1CCCN(C(=O)/C=C/c2ccc(Cl)cc2)C1` (stereo unspecified), the inhibition was -12.8%.

Consider `O=C(O)C1C2C=CC(C2)C1C(=O)Nc1ccc(Cl)c(Cl)c1` (stereo unspecified), for which the inhibition is 1.34%.

With `NC(=S)N/N=C/c1cccc(/C=N/NC(N)=S)c1`, the inhibition was -0.05%.

Regarding `NC(=S)N/N=C/c1ccccc1`, the inhibition is -0.87%.

Turning to `Oc1ccccc1C=NNC(=S)NN=Cc1ccccc1O`, the inhibition was 16.5%.

On to `COC(=O)c1cccc(/C=N/NC(N)=S)c1O`, for which the inhibition was -14.3%.

Turning to `Cc1ccc(NC(=O)c2cc(S(=O)(=O)N3CCCC3)cn2C)cc1`, the inhibition was 2.93%.

As for `COc1cccc(S(=O)(=O)Nc2ccc(C(=O)N3CCN(C(=O)c4ccco4)CC3)cc2)c1`, the inhibition is 5.1%.

Regarding `COC(=O)C=CC(=NNc1ccccc1)c1ccccc1`, the inhibition is 3.06%.

Regarding `Cc1nn(Cc2ccc(Cl)cc2)c(C)c1NC(=O)CCCn1nc(C)c([N+](=O)[O-])c1C`, the inhibition is 10.9%.

Regarding `O=C(O)c1ccc2cccnc2c1O`, the inhibition was -0.15%.

In the case of `O=C(c1ccc(Cl)cc1)C1CCCN(Cc2cccc3cccnc23)C1` (stereo unspecified), the inhibition was -0.71%.

As for `Oc1c(Br)cc(Br)c2cccnc12`, the inhibition was -9.24%.

For `Oc1c(CN2CCN(c3ccccc3)CC2)cc(Br)c2cccnc12`, the inhibition was 14.4%.

Turning to `CC(C(=O)NC1CCCCCC1)N(c1ccccc1)S(C)(=O)=O` (stereo unspecified), the inhibition is 7.2%.

Regarding `CC1(C)Cc2cccc(Oc3ccc(S(=O)(=O)N4CCCC4)cn3)c2O1`, the inhibition is 6.74%.

Turning to `CC(C)(CNC(=O)C1CCCN1C(=O)c1cccs1)N1CCOCC1` (stereo unspecified), the inhibition is -1%.

Turning to `O=C(c1cc(-c2ccc(Cl)cc2)n[nH]1)N1CCc2ccccc2C1`, the inhibition was -1.28%.

In the case of `COc1ccccc1C(=O)NC(=O)COC(=O)c1cnc(C)cn1`, the inhibition is 1.58%.

As to `CCc1cccc(CC)c1NC(=S)NCCc1ccc(O)c(O)c1`, the inhibition was 9.59%.

For the compound `CCN1/C(=C/c2ccc3cc(C)ccc3[n+]2CC)Sc2cc(C)c(C)cc21`, the inhibition is 28.7%.

Turning to `CCN1C(=C(C#N)C#N)C=Cc2ccccc21`, the inhibition is -6.42%.

For `CCN1/C(=C\c2ccc3cc(C)ccc3[n+]2CC)Sc2cc(C)c(C)cc21`, the inhibition is 25.6%.

For the compound `CCN1/C(=C/c2ccc3cc(C)ccc3[n+]2CC)Sc2ccc3sccc3c21`, the inhibition is -14%.

On to `CCN1/C(=C/c2ccc3cc(C)ccc3[n+]2CC)Sc2ccccc21`, for which the inhibition is 21%.

With `CCN1/C(=C/c2ccc3ccccc3[n+]2CCCS(=O)(=O)[O-])C=Cc2cc(C)ccc21`, the inhibition is 19.6%.

Turning to `CC(=O)N(C)C(c1ccc(N(C)C)cc1)c1nnnn1-c1c(C)cccc1C` (stereo unspecified), the inhibition is 3.51%.

Turning to `CCCC(=O)Nc1nnc(S(=O)(=O)N(CC(C)C)c2ccccc2)s1`, the inhibition was -2.29%.

Consider `CCN(CC)C(=O)[C@H]1C[C@H](CC(=O)NCCc2ccccn2)C(=O)N2CCc3c([nH]c4ccc(Cl)cc34)[C@]12C`, for which the inhibition was 15.9%.

For `O=C(CCC1CCCN(c2ncccn2)C1)NCc1ccccc1F` (stereo unspecified), the inhibition is -9.11%.

With `O=C1OCc2cc(NC(=O)C34CC5CC(CC(C5)C3)C4)ccc21`, the inhibition is 1.32%.

In the case of `Nc1ccc2c(c1)C(=O)c1ccc(Cl)cc1-2`, the inhibition is -15.2%.

In the case of `O=C(O)c1cccc2c1-c1ccc(Cl)cc1C2=O`, the inhibition was -19.9%.

Take `C[C@@H]1Cc2c(O)c(O)cc(O)c2C(=O)O1`: the inhibition was 3.88%.

As to `CC1CC(=O)c2c(cc3c(-c4c(O)cc(O)c5c(O)c6c(cc45)OC(C)CC6=O)c(O)cc(O)c3c2O)O1` (stereo unspecified), the inhibition is 24.8%.

In the case of `O=C(CSc1nnc(-c2ccco2)n1CC1CCCO1)NC1CCCC1` (stereo unspecified), the inhibition is 20.3%.

For `CCOc1ccc(N=Nc2ccc(O)c3ncccc23)cc1`, the inhibition was 4%.

Regarding `CCOc1ccc2[nH]c3ncccc3c(=O)c2c1`, the inhibition was 3.05%.

For `O=C(Nc1ccc([N+](=O)[O-])cc1Cl)c1cc(Cl)ccc1O`, the inhibition was 8.63%.

Regarding `O=C(Nc1cccc(O)c1)c1ccc([N+](=O)[O-])cc1Cl`, the inhibition was -2.66%.
